Measurements: PubChem BioAssay (NCATS)
Results filed as inconclusive are left out. Calls of active or inactive are those of the source. Calls come from the whole dose curve; as a rule, active = well fitted inhibition curve with a large enough effect in the signal ratio, with a control signal flat (not every such curve was filed as active); inconclusive = small, poorly fitted or top-dose-only effect, or effect the other way, or a change in a side signal; inactive = no such curve, though single readings can be large or run the other way; the % refers to the signal ratio. Peptide text beside a SMILES is read from it.

Target: Peroxisome proliferator-activated receptor delta (Homo sapiens) (UniProt Q03181)
Sequence (Q03181 whole entry, looked up): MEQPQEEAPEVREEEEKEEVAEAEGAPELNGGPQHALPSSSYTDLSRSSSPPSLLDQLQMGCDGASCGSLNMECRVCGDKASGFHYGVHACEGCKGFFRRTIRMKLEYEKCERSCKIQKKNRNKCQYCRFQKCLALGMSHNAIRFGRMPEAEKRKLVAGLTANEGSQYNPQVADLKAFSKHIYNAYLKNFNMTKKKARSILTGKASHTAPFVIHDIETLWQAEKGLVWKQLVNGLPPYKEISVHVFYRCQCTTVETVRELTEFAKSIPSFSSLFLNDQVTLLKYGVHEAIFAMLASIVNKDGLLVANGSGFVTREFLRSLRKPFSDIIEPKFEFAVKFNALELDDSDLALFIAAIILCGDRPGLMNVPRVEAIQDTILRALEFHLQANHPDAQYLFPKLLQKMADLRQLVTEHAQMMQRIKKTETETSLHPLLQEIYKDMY
Test: qHTS assay for small molecule antagonists of peroxisome proliferator-activated receptor delta signaling (AID 588535)
Details: HEK293T PPARd-UAS-bla, beta-lactamase FRET ratio, 18 h; series mostly up to 76.7 µM
From the text: NIH Chemical Genomics Center [NCGC] U.S. Environmental Protection Agency [EPA] National Institutes of Environmental Health Sciences [NIEHS] National Toxicology Program [NTP] NCGC Assay Overview The Peroxisome proliferator-activated receptors (PPARs) are lipid-activated transcription factors of the nuclear receptor superfamily with three distinct subtypes namely PPAR alpha, PPAR delta (also called PPAR beta) and PPAR gamma. All these subtypes heterodimerizes with Retinoid X receptor (RXR) and have different physiological functions. […] This role of PPAR delta implicates the potential use of its ligands in the treatment of metabolic disorders.
NCGC Assay Protocol Summary Using a beta-lactamase reporter-gene under control Peroxisome Proliferator-Activated Receptor delta (PPAR-delta) response element, a cell-based assay [GeneBLAzer (PPAR-delta-UAS-bla assay developed by Invitrogen] was used to measure PPAR-delta ligands signaling. GeneBLAzer PPAR-delta-UAS-bla HEK293T cells were used with assay medium containing 2% charcoal/dextran FBS. The assay was performed in clear bottom black Greiner 1536-well plates. Library compounds were measured for their ability to inhibit the reporter gene activity. Compounds were screened in a titration series in 1536-well format. The fluorescence intensity (405 nm excitation, 460/530 nm emission) was measured using an EnVision plate reader. […] Concentration-response titration points for each compound were fitted to the Hill equation yielding concentrations of half-maximal inhibition (IC50) and maximal response (efficacy) values. qHTS protocol for PPAR-delta beta-lactamase assay in antagonist mode [Step] [Parameter] [Value] [Description] 1. Reagent; 5 uL; 4000 cells/well 2. Incubation; 37 C for 5 hrs 3. Compounds; 23 nL; 0.59 nM to 92 uM 4. […] Incubation; 37 C for 18 hrs 7. Detection reagent; 1 uL of CCF4-dye 8. Incubation; RT for 2 hrs 9. Detection; Fluorescence; Envision plate reader

Row | SMILES | outcome
1 | CCc1nc(N)nc(N)c1-c1ccc(Cl)cc1 | inactive
2 | COc1c2occc2cc2ccc(=O)oc12 | inactive
3 | Cc1ccc(C)c(OCCCC(C)(C)C(=O)O)c1 | inactive
4 | c1ccc2[nH]c(-c3cscn3)nc2c1 | inactive
5 | CCCCC(CC)COC(=O)C(C#N)=C(c1ccccc1)c1ccccc1 (stereo not given) | inactive
6 | CCCc1cc(=O)[nH]c(=S)[nH]1 | inactive
7 | COC(=O)[C@H](Cc1ccccc1)NC(=O)[C@@H](N)CC(=O)O (H-Asp-Phe-OMe) | inactive
8 | CS(=O)(=O)OCCCCOS(C)(=O)=O | inactive
9 | NS(=O)(=O)c1cc(C(=O)O)c(NCc2ccco2)cc1Cl | inactive
10 | COc1cc(OC)c(C(=O)CCCN2CCCC2)c(OC)c1 | inactive
